Results published in PubChem BioAssay AID1159580 (chemical genetic matrix, 2015).
About 2,000 (36%) of roughly 5,500 compounds were called active. Not shown: some 18% with an inconclusive outcome. No stated cut-off is given here; in the data, active means normalized growth mostly below about 0.91 (no sharp cut-off); inconclusive means no clear call, values can overlap the other calls; inactive means mostly above about 0.92. The list shows a part of the results.

Assay: chemical genetic growth profiling, strain panel (AID 1159580);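 further: tested at 20 µM; growth read once vehicle control cultures reached saturation at 30 °C; 1 = growth at the plate median or of vehicle wells; lower values mean less growth of the strain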
Details: S. cerevisiae deletion strains, growth OD

Measured: normalized growth

C=CCN1CC[C@]23c4c5ccc(O)c4O[C@H]2/C(=N\NC(=O)c2ccccc2)CC[C@@]3(O)[C@H]1C5
inactive: locus YAL013W, strain DEP1, hits give low values 0.989 | locus YAL040C, strain CLN3, hits give low values 1.06 | locus YCL061C, strain MRC1 (second series), hits give low values 0.987 | locus YDR363W, strain ESC2, hits give low values 0.998 | locus YER002W, strain NOP16, hits give low values 1.03 | locus YGR078C, strain PAC10, hits give low values 0.985 | locus YNL153C, strain GIM3, hits give low values 0.983 | locus YNL175C, strain NOP13, hits give low values 0.993 | locus YNL197C, strain WHI3, hits give low values 0.996 | locus YNL224C, strain SQS1, hits give low values 1 | locus YOR083W, strain WHI5 (second series), hits give low values 0.991 | locus YPL241C, strain CIN2, hits give low values 0.996
